# Where “and” joins values, the source holds several entries; their conditions need not be identical. Equal values may be shown once. Read-outs that look alike come from different tables or passages of the source.
# How the values were obtained:
# PIKFYVE = settings: concentration: 1 μM, replicates: in singlicate, n = 1
# PIM1 = settings: concentration: 1 μM, replicates: in singlicate; n = 1
# PIM2 = settings: concentration: 1 μM, replicates: in singlicate; n = 1
# PIM3 = settings: concentration: 1 μM, replicates: in singlicate; n = 1
# PIP5K1A = settings: concentration: 1 μM, replicates: in singlicate, n = 1
# PIP5K1C = settings: concentration: 1 μM, replicates: in singlicate, n = 1
# PIP5K2B = settings: concentration: 1 μM, replicates: in singlicate, n = 1
# PIP5K2C = system: T1, PIP5K2C; settings: concentration: 1 μM, replicates: in singlicate, n = 1
# T1 construct: gene PIP4K2C
# PKAC-alpha = system: T2, PKAC-alpha; settings: concentration: 1 μM, replicates: in singlicate, n = 1
# T2 construct: gene PRKACA
# PKAC-beta = system: T3, PKAC-beta; settings: concentration: 1 μM, replicates: in singlicate, n = 1
# T3 construct: gene PRKACB
# PKMYT1 = settings: concentration: 1 μM, replicates: in singlicate, n = 1
# PKN1 = settings: concentration: 1 μM, replicates: in singlicate, n = 1
# PKN2 = settings: concentration: 1 μM, replicates: in singlicate, n = 1
# PLK1 = settings: concentration: 1 μM, replicates: in singlicate, n = 1
# PLK2 = settings: concentration: 1 μM, replicates: in singlicate, n = 1
# PLK3 = settings: concentration: 1 μM, replicates: in singlicate; n = 1
# PLK4 = settings: concentration: 1 μM, replicates: in singlicate, n = 1
# PRKCD = settings: concentration: 1 μM, replicates: in singlicate, n = 1
# PRKCE = settings: concentration: 1 μM, replicates: in singlicate, n = 1
# PRKCH = settings: concentration: 1 μM, replicates: in singlicate, n = 1
# 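Note: KINOMEscan kinase panel screen.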
smiles,measurement,setting,value
c1ccc(-c2cc(-c3c[nH]nc3-c3ccccn3)ccn2)cc1 [GW576604],%Inh,PIKFYVE,0%
same,%Inh,PIM1,0%
same,%Inh,PIM2,0%
same,%Inh,PIM3,0%
same,%Inh,PIP5K1A,19%
same,%Inh,PIP5K1C,58%
same,%Inh,PIP5K2B,0%
same,%Inh,PIP5K2C,30%
same,%Inh,PKAC-alpha,5%
same,%Inh,PKAC-beta,0%
same,%Inh,PKMYT1,3%
same,%Inh,PKN1,9%
same,%Inh,PKN2,0%
same,%Inh,PLK1,0%
same,%Inh,PLK2,0%
same,%Inh,PLK3,0%
same,%Inh,PLK4,0%
same,%Inh,PRKCD,0%
same,%Inh,PRKCE,0%
same,%Inh,PRKCH,0%
Cn1cc(-c2ccc3c(c2)CCN3C(=O)Cc2ccccc2Cl)c2c(N)ncnc21 [GSK2608885],%Inh,PIKFYVE,0%
same,%Inh,PIM1,10%
same,%Inh,PIM2,0%
same,%Inh,PIM3,0%
same,%Inh,PIP5K1A,0%
same,%Inh,PIP5K1C,7%
same,%Inh,PIP5K2B,0%
same,%Inh,PIP5K2C,90.5%
same,%Inh,PKAC-alpha,45%
same,%Inh,PKAC-beta,34%
same,%Inh,PKMYT1,18%
same,%Inh,PKN1,42%
same,%Inh,PKN2,31%
same,%Inh,PLK1,15%
same,%Inh,PLK2,51%
same,%Inh,PLK3,86%
same,%Inh,PLK4,55%
same,%Inh,PRKCD,51%
same,%Inh,PRKCE,7%
same,%Inh,PRKCH,54%
CC(C)(CN)c1nc(-c2ccc(Cl)c(O)c2)c(-c2ccncc2)[nH]1.O=C(O)C(F)(F)F [SB-477794],%Inh,PIKFYVE; 1 µM,31% and 49%
same,%Inh,PIM1,0%
same,%Inh,PIM2,0%
same,%Inh,PIM3,0%
same,%Inh,PIP5K1A; 1 µM,40% and 61%
same,%Inh,PIP5K1C; 1 µM,3% and 61%
same,%Inh,PIP5K2B; 1 µM,0% and 19%
same,%Inh,PIP5K2C; 1 µM,64% and 49%
same,%Inh,PKAC-alpha; 1 µM,86% and 87%
same,%Inh,PKAC-beta; 1 µM,56% and 89%
same,%Inh,PKMYT1; 1 µM,28% and 26%
same,%Inh,PKN1; 1 µM,23% and 0%
same,%Inh,PKN2; 1 µM,0% and 21%
same,%Inh,PLK1; 1 µM,4% and 1%
same,%Inh,PLK2; 1 µM,0% and 15%
same,%Inh,PLK3,0%
same,%Inh,PLK4; 1 µM,5% and 0%
same,%Inh,PRKCD; 1 µM,78% and 87%
same,%Inh,PRKCE; 1 µM,96% and 96.3%
same,%Inh,PRKCH; 1 µM,92.9% and 94.1%
C[C@@H](Oc1cc(-n2cnc3ccc(NC(=O)NC(C)(C)C)cc32)sc1C(N)=O)c1ccccc1Cl [GSK346294],%Inh,PIKFYVE,37%
same,%Inh,PIM1,17%
same,%Inh,PIM2,0%
same,%Inh,PIM3,0%
same,%Inh,PIP5K1A,35%
same,%Inh,PIP5K1C,48%
same,%Inh,PIP5K2B,10%
same,%Inh,PIP5K2C,42%
same,%Inh,PKAC-alpha,4%
same,%Inh,PKAC-beta,0%
same,%Inh,PKMYT1,5%
same,%Inh,PKN1,0%
same,%Inh,PKN2,0%
same,%Inh,PLK1,99.9%
same,%Inh,PLK2,96%
same,%Inh,PLK3,87%
same,%Inh,PLK4,0%
same,%Inh,PRKCD,5%
same,%Inh,PRKCE,19%
same,%Inh,PRKCH,21%
Cc1nnc(-c2ccc(C)c(-c3ccc(C(=O)Nc4ccc(NS(C)(=O)=O)cc4)cc3)c2)o1 [GW702865],%Inh,PIKFYVE,4%
same,%Inh,PIM1,0%
same,%Inh,PIM2,0%
same,%Inh,PIM3,0%
same,%Inh,PIP5K1A,52%
same,%Inh,PIP5K1C,26%
same,%Inh,PIP5K2B,17%
same,%Inh,PIP5K2C,18%
same,%Inh,PKAC-alpha,0%
same,%Inh,PKAC-beta,0%
same,%Inh,PKMYT1,0%
same,%Inh,PKN1,28%
same,%Inh,PKN2,15%
same,%Inh,PLK1,0%
same,%Inh,PLK2,0%
same,%Inh,PLK3,7%
same,%Inh,PLK4,6%
same,%Inh,PRKCD,0%
same,%Inh,PRKCE,0%
same,%Inh,PRKCH,0%
CCn1cnc2c(N)ncnc21 [GW345098],%Inh,PIKFYVE,0%
same,%Inh,PIM1,0%
same,%Inh,PIM2,0%
same,%Inh,PIM3,0%
same,%Inh,PIP5K1A,0%
same,%Inh,PIP5K1C,0%
same,%Inh,PIP5K2B,0%
same,%Inh,PIP5K2C,0%
same,%Inh,PKAC-alpha,8%
same,%Inh,PKAC-beta,14%
same,%Inh,PKMYT1,5%
same,%Inh,PKN1,20%
same,%Inh,PKN2,0%
same,%Inh,PLK1,0%
same,%Inh,PLK2,7%
same,%Inh,PLK3,18%
same,%Inh,PLK4,27%
same,%Inh,PRKCD,0%
same,%Inh,PRKCE,18%
same,%Inh,PRKCH,9%
Cc1ccc(NC(=O)c2ccnc(N3CCN(C)CC3)c2)cc1-c1ccc(C(=O)NCC2CC2)cc1 [GW775604],%Inh,PIKFYVE,0%
same,%Inh,PIM1,0%
same,%Inh,PIM2,0%
same,%Inh,PIM3,4%
same,%Inh,PIP5K1A,0%
same,%Inh,PIP5K1C,0%
same,%Inh,PIP5K2B,0%
same,%Inh,PIP5K2C,0%
same,%Inh,PKAC-alpha,0%
same,%Inh,PKAC-beta,0%
same,%Inh,PKMYT1,9%
same,%Inh,PKN1,0%
same,%Inh,PKN2,0%
same,%Inh,PLK1,6%
same,%Inh,PLK2,7%
same,%Inh,PLK3,5%
same,%Inh,PLK4,0%
same,%Inh,PRKCD,0%
same,%Inh,PRKCE,0%
same,%Inh,PRKCH,0%

# From PMC5540273 (PLoS ONE, 2017)
